Measurements reported in PubChem BioAssay (NCI).
This is part of a sample that, as a whole, favours compounds with a hit. Of some 83,000 tested, about 20% had one in any assay.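 Single-dose data. Exposure time 48 hours. Values below 10 considered active.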 A number with no mark means an inactive call. Activity calls are given as the source filed them.

System: OVCAR-5 ovarian
Test: NCI-60 one-dose screen, 48 h (100 = growth as untreated, 0 = no growth, -100 = all killed)
Conditions: 10 µM unless noted
Experimental: Growth inhibition of the OVCAR-5 human tumor cell line is measured as a screen for anti-cancer activity. Cells are grown in 96 well plates and exposed to the test compound for 48 hours. Compounds are tested at a single concentration, which is 10^-5 M for most compounds. The reported endpoint is percent growth (GI% or GIPRCNT), where numbers from 0 - 100% represent growth inhibition, and numbers from -100% - 0 represent cell death. For example, a value of 40 represents 60% growth inhibition. A value of 0 means no net growth occurred over the course of the experiment. A value of -40 indicates 40% of cells at the beginning of the experiment died by the end of the experiment. A value of -100 means all cells are dead at the end of the experiment.
NCI-60 Human Tumor Cell Lines Screen was performed using the standard one-dose NCI protocol, which is described in more detail at https://dtp.cancer.gov/discovery_development/nci-60/default.htm.
Compounds with GIPRCNT values below 10 were considered active. Activity score was based on GIPRCNT using the following formula: […]
Score is 0 for GIPRCNT values of 100 or above, 50 for GIPRCNT values of 0, and 100 for GIPRCNT values of -100.

| SMILES | growth |
| --- | --- |
| Cc1ccc(N(CC(=O)Nc2ccc(S(=O)(=O)N3CCC(N4CCCC4)CC3)cc2)S(=O)(=O)c2ccc(Cl)cc2)cc1 | 88% |
| COc1ccc(C(=O)/C=C/c2cc(-c3cc(OC)c(OC)c(OC)c3)n[nH]2)cc1OC | 32.9% |
| Cn1cc(-c2csc(-c3cn(C(=O)OC(C)(C)C)c4ccccc34)n2)c2cccnc21 | 104% |
| O=C(O)c1cccc2c1Cc1cc([N+](=O)[O-])ccc1-2 | 106% |
| COc1ccc(-c2cc(-c3c(C)oc4cc5occc5c(OC)c4c3=O)nc(N)c2C#N)cc1OC | 92.9% |
| Cc1csc(Nc2nc(-c3cccc(Br)c3)nc(C(Cl)(Cl)Cl)n2)n1 | 69.9% |
| O=C1c2cccc3cccc(c23)C(=O)N1CC#Cc1ccc2c3c(cccc13)C(=O)N(CCN1CCNCC1)C2=O | 92.1% |
| CC1(C)CC[C@]2(CO)CC[C@]3(C)C(=CC[C@@H]4[C@@]5(C)CC[C@H](NCO)C(C)(C)[C@@H]5CC[C@]43C)[C@@H]2C1 | 2.64% (active) |
| OCCNc1nc(Nc2ccc(Cl)c(Cl)c2)nc2ccccc12 | 78.3% |
| Clc1ccc(Cn2cc(-c3nc4ccc(Br)nc4n3Cc3ccc(Cl)cc3)c3cccnc32)cc1 | 96.9% |
| CC1(C)C(=O)/C(=C\c2ccco2)C[C@]2(C)[C@H]3CC[C@@H]4[C@@H](C(=O)/C=C/c5ccco5)CC[C@@]4(C)[C@]3(C)CC[C@@H]12 | 115% |
| COc1cc2ncnc(Nc3ccc(OCc4cccc(F)c4)c(Cl)c3)c2cc1NC(=O)C1CCCC1 | 88.9% |
| COc1ccccc1CNc1nc(N)nc2[nH]c3ccc(O)cc3c12 | 76.4% |
| CN1CCN(CC#CCn2c3c(c4ccccc42)C[C@]2(C)[C@H]4CC[C@@H]5[C@H]6[C@H]7OC(=O)[C@@]6(CCC7(C)C)CC[C@@]5(C)[C@]4(C)CC[C@H]2C3(C)C)CC1 | 112% |
| COc1ccc(-c2nc(Nc3ccc(-c4nc5ccccc5[nH]4)cc3)nc(N3CCOCC3)n2)cc1 | 66.3% |
| Cc1ccc(S(=O)(=O)Nc2ccc(-c3cc(-c4cccc(F)c4)c(C#N)c(=O)[nH]3)cc2)cc1 | 99.9% |
| CC(=O)N1N=C(c2ccc(C)cc2)CC1c1ccc(Oc2ccc(Br)cc2)cc1 (stereo not given) | 88.9% |
| COC(=O)[C@]12CC[C@@H](C(C)=O)[C@@H]1[C@H]1CC[C@@H]3[C@@]4(C)C/C(=C/c5cccnc5)C(=O)C(C)(C)[C@@H]4CC[C@@]3(C)[C@]1(C)CC2 | 114% |
| Cc1oc(-c2ccccc2Cl)cc1C(=O)Nc1ccc(S(N)(=O)=O)cc1 | 102% |
| Cc1ccc2oc(=O)cc(-c3sc(N4CCCCC4)nc3-c3ccccc3)c2c1 | 102% |

| SMILES | growth |
| --- | --- |
| Cn1cc(-c2nc(-c3c[nH]c4ncccc34)cs2)c2ccccc21 | 49.1% |
| Cn1c(=O)c2c(ncn2CCC(=O)Nc2ccc(F)cc2)n(C)c1=O | 103% |
| NC1=C(C/C(N)=N\O)C(c2ccccc2Cl)c2c(ccc3ccccc23)O1 (stereo not given) | 100% |
| CCCCCCCCNc1cccc2c1C(=O)c1ccccc1C2=O | 105% |
| C[C@@H]1CCCCCCCCC[C@H](O)C(=O)C[C@@H](SC[C@@H](O)C(=O)O)C(=O)O1 | 104% |
| CCCCCCCC(=O)SCC/C=C/[C@@H]1CC(=O)NCc2cccc(n2)CN(Cc2ccc3ccccc3c2)CC(=O)N[C@@H](C(C)C)C(=O)O1 | 26.2% |
| CCCCC[C@H]1CC=C2C(=O)C(Cl)=C[C@@H]2CC=CCCCC(=O)O[C@@H](CCCCC)CC=C2C(=O)C(Cl)=C[C@@H]2CC=CCCCC(=O)O[C@@H](CCCCC)CC=C2C(=O)C(Cl)=C[C@@H]2CC=CCCCC(=O)O1 | 144% [8 µM] |
| COCCNC1=C(Cl)C(=O)c2ccccc2C1=O | 107% |
| CN1CCN(CCOc2ccc(-c3cnc4c(-c5cccc(F)c5)cnn4c3)cc2)CC1 | 84.6% |
| COC(c1ccccc1)(c1ccccc1)c1ccccc1 | 113% |
| Cc1cccc(C)c1NC(=O)CSC(=S)N1CCN(CCOCCO)CC1 | 96.9% |
| CC/C=C\C[C@H]1CC=C2C(=O)C=C[C@@H]2CC=CCCCC(=O)O[C@@H](CCCCC)CC=C2C(=O)C=C[C@@H]2CC=CCCCC(=O)O[C@@H](CCCCC)CC=C2C(=O)C=C[C@@H]2CC=CCCCC(=O)O[C@@H](CCCCC)CC=C2C(=O)C=C[C@@H]2CC=CCCCC(=O)O1 | 75.1% [7.9 µM] |
| O=C(N/N=C\c1c(O)ccc2ccccc12)C1CC1 | 90.9% |
| CC(C)(C)n1cc(-c2ccnc(NCCCNS(=O)(=O)c3ccc(Cl)cc3)c2)c(-c2cccc(F)c2)n1 | 77.2% |
| O=S(=O)(NCCNc1cc(-c2cn(-c3ccccc3)nc2-c2cccc(O)c2)ccn1)c1ccc(C(F)(F)F)cc1 | 62.7% |
| CC(C)C[C@@H](NC(=O)[C@@H](Cc1ccccc1)NC(=O)c1cnccn1)B1O[C@H]2[C@H](O)[C@@H](C(=O)NCCCC[C@@H]3NC(=O)[C@@H](Cc4ccccc4)NC(=O)[C@H](CC(=O)O)NC(=O)CNC(=O)[C@H](CCCN=C(N)N)NC3=O)O[C@@H](CN)[C@H]2O1 | -19.2% (active) |
| Cc1cc(C)n(Cc2cc(C(C)(C)C)cc(C(C)(C)C)c2)c(=O)c1C#N | 83.8% |
| O=C1C(Cl)=C(Nc2ccc(S(=O)(=O)c3ccc(NC4=C(Cl)C(=O)c5ccccc5C4=O)cc3)cc2)C(=O)c2ccccc21 | 100% |
| Cc1ccccc1-c1nc(C(Cl)Cl)nc2cc(-c3ccccc3)nn12 | 96.4% |
| COC(=O)c1cc(=O)nc(N/N=C/c2ccc(C)cc2)s1 | 101% |
